Measurements reported in PubChem BioAssay (NCATS).
Results filed as inconclusive are left out. Activity calls are given as the source filed them. The call rests on the fitted dose curve; in most records, active means well fitted curve in the direction sought with a large enough effect; inconclusive means small, poorly fitted or top-dose-only effect, or another doubt; inactive means no such curve, though single readings can be large; an effect the other way counts as inactive or inconclusive.

Assays:
[1] = Cellular Toxicity (caspase-3) N2a (AID 665); settings: Potency: caspase-3 activation;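 further: compound exposure lasted 16 h at 37 °C before readout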
In short: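 Caspase-3/7 activation, measured as increased luminescence from aminoluciferin release, is quantified in mouse N2a cells exposed to compounds for 16 h. Values are normalized to DMSO and 10 uM staurosporine, with AC50 derived by Hill modelling.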

[2] = Cellular Toxicity (caspase-3) NIH 3T3 (AID 666);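 further: caspase signal read after 16 h compound exposure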
In short: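 Cells were plated at 1000 per well and incubated 5 hr at 37°C, then compound was added for 16 hr. Caspase-Glo 3/7 reagent followed for 20 min at room temperature before luminescence was read.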

[3] = Cellular Toxicity (caspase-3) Renal Proximal Tubule (AID 667);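 further: cells exposed to compound for 16 hours at 37 °C before detection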
In short: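 AC50 derived by standard Hill fit of concentration-response data, normalized between DMSO basal and 10 uM staurosporine as 100% stimulation. Cells: primary rat kidney proximal tubule, 16 h treatment at 37 °C.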

[4] = target: Cytochrome P450 3A4 (Homo sapiens) (UniProt P08684); experiment: qHTS Assay for Inhibitors and Substrates of Cytochrome P450 3A4 (AID 884); further: series mostly up to about 57 µM; nearly all actives have a fitted effect of over 50% in size
In short: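 Luminescent readout of luciferin produced by CYP3A4 (20 nM) dealkylation of Luciferin-PPXE, 25 uM (its KM). NADPH-driven reaction ran 60 min at RT after 10 min compound preincubation; data scaled to 57 uM ketoconazole as 100% inhibition.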

[5] = Cell Viability - LYMP2-001 (AID 921);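 further: series mostly up to about 92 µM; cells exposed to compound for 24 h at 37 °C; nearly all actives have a fitted effect of over 70% in size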
In short: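 Steps: seed 2500 lymphoblastoid cells/well; 5 hr, 37 C; add compound; 24 hr, 37 C; CellTiter-Glo reagent, 30 min room temperature; read luminescence. Concentration-response modeled by Hill equation for AC50.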

[6] = MultiTox-Fluor Cytotoxicity Assay - LYMP1-001 - Dead Cells (AID 946)
In short: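 LYMP1-001 lymphoblastoid cells (2500/well) treated 16 h at 37 C. Dead-cell protease cleavage of bis-AAF-R110 read at Ex/Em 485/520. Normalized to DMSO and 15 uM tetraoctylammonium bromide; AC50 from Hill fits.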

[7] = MultiTox-Fluor Cytotoxicity Assay - LYMP1-001 - Live Cells (AID 947)
[8] = Cell Viability - LYMP1-002 - Assay at 16 hr (AID 948)
In short: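 Seed 2500 LYMP1-002 cells per well in complete medium and hold 5 hr at 37 C. Add compound across a concentration series and incubate 16 hr at 37 C. Add CellTiter-Glo, wait 30 min at room temperature, read luminescence.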

[9] = MultiTox-Fluor Cytotoxicity Assay - LYMP1-002 - Live Cells (AID 955)
In short: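 Cells were seeded at 2500 per well and incubated 5 hr. Compounds were then added for 16 hr at 37 C, followed by MultiTox-Fluor reagent for 60 min at room temperature and fluorescence reading of viable-cell protease signal.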

[10] = MultiTox-Fluor Cytotoxicity Assay - LYMP1-002 - Dead Cells (AID 960); further: nearly all actives have a fitted effect of over 60% in size
In short: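 Cells were plated, rested 5 hr, then treated with compound dilution series for 16 hr at 37 C. After adding substrate reagent and 60 min at room temperature, dead-cell protease fluorescence gave concentration-response curves fitted by the Hill equation.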

[11] = MultiTox-Fluor Cytotoxicity Assay - LYMP1-003 - Dead Cells (AID 961); further: nearly all actives have a fitted effect of over 70% in size
In short: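 LYMP1-003 human lymphoblastoid cells (2500/well) exposed to compound 16 h at 37 C in complete medium; dead-cell protease read with bis-AAF-R110 fluorescence (Ex/Em 485/520) after 60 min at room temperature. Normalized to DMSO and 15 uM tetraoctylammonium bromide; AC50 from Hill fit.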

[12] = MultiTox-Fluor Cytotoxicity Assay - LYMP1-003 - Live Cells (AID 962);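 further: cytotoxic hits lower the live-cell protease signal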
In short: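 Acute cytotoxicity is scored as a drop in live-cell protease activity in human lymphoblastoid LYMP1-003 cells after 16 hr compound exposure at 37 C. AC50 values come from Hill-equation modelling of concentration-response data.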

[13] = Cell Viability - LYMP1-003 - Assay at 24 hr (AID 963)
In short: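 Cytotoxicity is scored as a concentration-dependent fall in ATP-linked luciferase signal in human lymphoblastoid LYMP1-003 cells treated 24 hr at 37 C in complete culture medium.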

[14] = Cell Viability - LYMP1-003 - Assay at 40 hr (AID 964); further: series mostly up to about 92 µM; nearly all actives have a fitted effect of over 60% in size
In short: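 Luminescent ATP signal (CellTiter-Glo) served as the viability read-out after 40 hr compound treatment of human lymphoblastoid LYMP1-003 cells at 37 C. Decreases in ATP were fitted with the Hill equation to give AC50.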

[15] = Cell Viability - LYMP2-003 (AID 965);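 further: cells exposed to compounds for 24 h before reading; nearly all actives have a fitted effect of over 50% in size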
In short: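 Seed 2500 lymphoblastoid cells/well; incubate 5 hr, 37 C; add compounds; incubate 24 hr, 37 C; add CellTiter-Glo, 30 min RT; read luminescence. AC50 from Hill fit.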

[16] = Cell Viability - LYMP2-004 (AID 966); further: nearly all actives have a fitted effect of over 65% in size
In short: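 qHTS cytotoxicity: human lymphoblastoid line, 24 hr compound treatment, 37 C, complete medium. Viability read as cellular ATP via luciferase luminescence; tetraoctylammonium bromide served as positive control.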

[17] = Cell Viability - LYMP2-005 (AID 967);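 further: series mostly up to about 92 µM; cells exposed to compound for 24 h at 37 °C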
In short: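 Acute cytotoxicity is scored as a concentration-dependent drop in intracellular ATP in human lymphoblastoid LYMP2-005 cells after 24 h compound treatment. ATP is quantified by luciferase luminescence, and AC50 is derived by Hill-equation modelling.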

[18] = Cell Viability - LYMP2-009 (AID 968);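 further: series mostly up to about 92 µM; cells exposed to compound for 24 h at 37 °C; nearly all actives have a fitted effect of over 55% in size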
[19] = Cell Viability - LYMP2-011 (AID 969); further: nearly all actives have a fitted effect of over 60% in size
In short: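 In this qHTS cytotoxicity format, compounds are tested across concentrations on human lymphoblastoid cells in complete medium for 24 hours at 37 C. Viability is taken as cellular ATP measured by luciferase luminescence.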

[20] = Cell Viability - LYMP2-013 (AID 970);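 further: series mostly up to about 92 µM; cells exposed to compound for 24 h at 37 °C; nearly all actives have a fitted effect of over 55% in size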
In short: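 Cytotoxicity is scored as a concentration-dependent drop in intracellular ATP in human lymphoblastoid cells after 24 hr compound exposure at 37 C. ATP is quantified by luciferase luminescence, and AC50 values come from Hill-equation modeling.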

[21] = Cell Viability - LYMP2-015 (AID 971); further: nearly all actives have a fitted effect of over 55% in size
In short: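 Cells are seeded at 2500 per well and incubated 5 hr at 37 C. Compounds are added across a concentration series for 24 hr at 37 C. CellTiter-Glo is added, and luminescence is read after 30 min at room temperature.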

[22] = Cell Viability - LYMP2-017 (AID 972); further: series mostly up to about 92 µM; nearly all actives have a fitted effect of over 55% in size
In short: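 Cytotoxicity is scored as a concentration-dependent drop in cellular ATP in a human lymphoblastoid line after 24 hr treatment at 37 C. Values are AC50s from Hill-equation modelling.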

[23] = Cell Viability - LYMP2-019 (AID 973)
In short: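 Cytotoxicity is scored as a concentration-dependent drop in cellular ATP after cells (2500/well) receive compound for 24 hr at 37 C. Tetraoctylammonium bromide serves as positive control.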

[24] = Cell Viability - LYMP2-021 (AID 974)
In short: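 Loss of cellular ATP, measured with a luciferase-based CellTiter-Glo readout, serves as the toxicity signal in human lymphoblastoid cells treated for 24 hours at 37 C. Potency is reported as AC50 from a standard Hill model.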

Measured: Potency

Sequence of Cytochrome P450 3A4 (Homo sapiens) (P08684 whole entry, looked up): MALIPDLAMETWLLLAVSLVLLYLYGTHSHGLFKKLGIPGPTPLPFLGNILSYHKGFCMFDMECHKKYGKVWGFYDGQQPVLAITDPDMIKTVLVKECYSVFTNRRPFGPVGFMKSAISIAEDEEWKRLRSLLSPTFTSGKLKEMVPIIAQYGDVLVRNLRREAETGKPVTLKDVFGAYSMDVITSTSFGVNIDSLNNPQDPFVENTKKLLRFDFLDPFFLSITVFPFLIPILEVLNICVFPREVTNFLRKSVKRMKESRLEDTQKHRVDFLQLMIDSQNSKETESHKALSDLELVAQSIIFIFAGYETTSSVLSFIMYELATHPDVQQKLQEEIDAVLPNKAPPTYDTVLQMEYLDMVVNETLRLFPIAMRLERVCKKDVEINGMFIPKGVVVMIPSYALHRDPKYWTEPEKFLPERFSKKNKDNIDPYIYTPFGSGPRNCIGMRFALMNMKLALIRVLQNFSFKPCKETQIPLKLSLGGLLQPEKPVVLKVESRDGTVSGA

Cc1cccc(O)c1C
inactive: all assays above
